Results: PubChem BioAssay (EPA / NIEHS)
The source made the active and inactive calls. How the source made its calls: active means hit-call score of the fitted dose curve at least 0.9, where 1 is the maximum; inactive means score below 0.9.

These compounds were tested against Aryl hydrocarbon receptor (Homo sapiens) (UniProt P35869) (assay: ATG_Ahr_CIS: Attagene CIS-FACTORIAL HepG2 Assay for human Aryl Hydrocarbon Receptor (Ahr) (AID 2282930)). Conditions: HepG2 AhR cis-factorial reporter transcription; actives raise or lower the signal.
Sequence of Aryl hydrocarbon receptor (Homo sapiens) (P35869 whole entry, looked up): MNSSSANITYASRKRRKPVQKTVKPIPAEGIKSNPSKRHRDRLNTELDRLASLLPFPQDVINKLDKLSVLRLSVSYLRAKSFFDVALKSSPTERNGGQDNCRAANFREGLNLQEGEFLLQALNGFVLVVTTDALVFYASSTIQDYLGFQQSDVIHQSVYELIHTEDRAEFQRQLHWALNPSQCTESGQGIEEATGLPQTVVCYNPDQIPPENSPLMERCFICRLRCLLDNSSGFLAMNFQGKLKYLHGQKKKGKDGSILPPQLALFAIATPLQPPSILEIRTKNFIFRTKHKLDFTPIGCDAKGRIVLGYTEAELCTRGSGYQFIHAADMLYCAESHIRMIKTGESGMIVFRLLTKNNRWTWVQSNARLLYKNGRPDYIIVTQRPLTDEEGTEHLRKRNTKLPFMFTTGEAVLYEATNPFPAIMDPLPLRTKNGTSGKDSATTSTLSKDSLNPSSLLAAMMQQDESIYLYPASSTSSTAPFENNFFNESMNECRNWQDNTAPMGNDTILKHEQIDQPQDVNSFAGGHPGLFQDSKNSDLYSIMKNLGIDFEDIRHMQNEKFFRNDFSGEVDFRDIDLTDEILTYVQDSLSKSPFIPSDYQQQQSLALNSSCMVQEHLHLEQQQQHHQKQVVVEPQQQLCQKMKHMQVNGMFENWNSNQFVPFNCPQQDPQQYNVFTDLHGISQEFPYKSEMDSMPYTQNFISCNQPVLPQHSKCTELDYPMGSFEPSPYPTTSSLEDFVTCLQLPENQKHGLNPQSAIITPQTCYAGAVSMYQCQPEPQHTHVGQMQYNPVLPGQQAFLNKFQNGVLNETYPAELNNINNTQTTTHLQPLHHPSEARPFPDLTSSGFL
Experimental: ATG_CIS is a cell-based, multiplexed-readout assay that uses HepG2, a human liver cell line, with measurements taken at 24 hours after chemical dosing in a 24-well plate.ATG_Ahr_CIS is one of 52 assay component(s) measured or calculated from the ATG_CIS assay. It is designed to make measurements of mRNA induction, a form of inducible reporter, as detected with fluorescence intensity signals by Reverse transcription polymerase chain reaction (RT-PCR) and Capillary electrophoresis technology.Data from the assay component ATG_Ahr_CIS was analyzed into 1 assay endpoint. This assay endpoint, ATG_Ahr_CIS, was analyzed with bidirectional fitting relative to DMSO as the negative control and baseline of activity. Using a type of inducible reporter, measures of mRNA for gain or loss-of-signal activity can be used to understand the reporter gene at the transcription factor-level as they relate to the gene AHR. Furthermore, this assay endpoint can be referred to as a primary readout, because this assay has produced multiple assay endpoints where this one serves a reporter gene function. To generalize the intended target to other relatable targets, this assay endpoint is annotated to the dna binding intended target family, where the subfamily is basic helix-loop-helix protein.
Human liver HepG2 cells are transiently transfected with multiple reporter transcription units (MRTUs) in 6-well plates using FuGene 6 reagent (Roche; 3 ml FuGene/1 mg DNA). The MRTU constructs are regulated by a cis-regulating element (promoter). […] A major difference between the CIS and TRANS system is that in CIS activities of endogenous TFs are measured, whereas the TRANS assay evaluates changes in activities of exogenous, chimeric NR-Gal4 proteins. […] At the end of 24 hour incubation, total RNA was isolated using TriZol reagent (Invitrogen). The isolated RNA is then reverse-transcribed using oligo(dT) primer and Mo-MLV reverse transcriptase (Invitrogen) with DNAse I (Ambion) treatment for 30 min. The one-tenth of the produced cDNA was amplified by PCR using Taq DNA polymerase (Invitrogen) and two reporter sequence-specific primers. The PCR products were fluorescently labeled by primer extension with 6-arboxyfluorescein (6-FAM) 5'-labeled reporter sequence-specific primer (2 min at 95 C, 20 s at 68 C and 10 min at 72 C) and these products were digested with 5U of HpaI (New England Biolabs) for 2h at 37 C. […] The raw capillary electrophoresis data was processed using Attagraph software (Attagene).

outcome, inactive:
CCCCCCCC(=O)OCCCCCC
N#Cc1ccc(CC(=O)c2cccc(C(F)(F)F)c2)cc1
c1ccc(CCc2ccccc2)cc1
C#CC(C)(O)CC(C)C (stereo not given)
COc1cccc(OC)c1O
CCCSc1ccc2nc(NC(=O)OC)[nH]c2c1
CCC1(c2ccccc2)C(=O)NCNC1=O
COC(CC(C)CCCC(C)(C)O)OC (stereo not given)
C=Cc1ccc(C(C)(C)C)cc1
CCCCCCCCSCCO
CN(C)c1ccncc1
Oc1ccc2cc(SSc3ccc4cc(O)ccc4c3)ccc2c1
CCC(C)c1cc([N+](=O)[O-])cc([N+](=O)[O-])c1OC(=O)OC(C)C (stereo not given)
C=CC(=O)OCCC#N
CC(=O)C(C)O (stereo not given)
COC(=O)c1ccc([N+](=O)[O-])cc1
CCc1ccc(O)c(OC)c1
CCCCCC(=O)CC
CC1=NN(c2ccc(S(=O)(=O)O)cc2)C(=O)C1
Cc1ccc(OC(=O)c2ccccc2O)cc1
CCCCC1CCC(O)CC1 (stereo not given)
CC(=O)NCCO
CCCCCCCCc1ccc(S(=O)(=O)O)cc1
C[Si]1(C)O[Si](C)(C)O[Si](C)(C)O1
C=C1C[C@]23C[C@@]1(O)CC[C@H]2[C@@]12C=C[C@H](O)[C@@](C)(C(=O)O1)[C@H]2[C@@H]3C(=O)O
CCCCOCC
CCOc1ccccc1O
CCOC(=O)COC(=O)c1cc(Oc2ccc(C(F)(F)F)cc2Cl)ccc1[N+](=O)[O-]
COc1ccc(COC(C)=O)cc1
Cc1cc(=O)oc2cc(N(C)C)ccc12
NCc1ccco1

AC50, active:
Nc1c(S(=O)(=O)O)cc(Br)c2c1C(=O)c1ccccc1C2=O 9.82 µM
Nc1ccc(N)c2c1C(=O)c1ccccc1C2=O 1.59 µM
O=C(O)CNc1ccccc1 15.1 µM
CC(CN=Cc1ccccc1O)N=Cc1ccccc1O (stereo not given) 68.7 µM
O=C1OC2(c3ccccc31)c1ccc(O)c(Br)c1Oc1c2ccc(O)c1Br 56.6 µM
CS(=O)(=O)OCCCCOS(C)(=O)=O 63.6 µM
CC1=C(Br)C(=O)C(Br)=C/C1=C(/c1ccccc1S(=O)(=O)O)c1cc(Br)c(O)c(Br)c1C 51.1 µM
CC(C)c1ccccc1O 42.9 µM
Cc1ccc(S(=O)(=O)Oc2ccc(N=Nc3ccc(-c4ccc(N=Nc5c(O)ccc6cc(S(=O)(=O)O)cc(S(=O)(=O)O)c56)c(C)c4)cc3C)cc2)cc1 30.1 µM
